High-throughput results (PubChem)
Sfp PPTase inh: Sfp phosphopantetheinyl transferase inhibition. Q9F4F7. Biochemical Sfp PPTase activity, qHTS. Potency, µM, inactives show largest response in the series, negative = inhibition, hits mostly inhibitors. 3.5% of 310,000 active;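 further: the enzyme is Sfp with the accession as filed and its product quenches rhodamine fluorescence; 0% = enzyme reaction without inhibitor and -100% = no enzyme wells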
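Compounds were incubated with enzyme (final 15 nM) for 15 min at room temperature before substrate addition started the reaction. Fluorescence at 525 nm excitation, 598 nm emission was recorded immediately and after 30 minutes.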
JMJD2A Tudor inh: blocks the human JMJD2A Tudor domain. Potency, µM (doses to about 114 µM), inactives show top-dose activity change, negative = inhibition, hits mostly inhibitors. AlphaScreen JMJD2A-Tudor / H3K4me3 peptide binding. O75164. 4.4% of 390,000 active. AID 504339; further: on the % scale 0 is the no-effect control and ±100 the full control effect; nearly all actives have a fitted effect of over 50% in size
BAZ2B block: inhibitors of human BAZ2B bromodomain. AlphaScreen BAZ2B-H3K14Ac peptide displacement. AID 504333. Q9UIF8. 4.4% of 360,000 active. Potency, µM (titrated, usually from 114 µM), for inactives: at the highest dose activity change, negative = inhibition, usual class: inhibitors; further: on the % scale 0 is the no-effect control and ±100 the full control effect; nearly all actives have a fitted effect of over 60% in size
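BAZ2B 50 nM plus b-H3(5-23)K14Ac 50 nM, PBS pH 7.4/0.01% Tween-20, 30 min RT; compound added (max 110 uM), 30 min RT; streptavidin donor/Ni-chelate acceptor beads 10 ug/mL final, 20 min dark; AlphaScreen read.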
HP1b binding inh: HP1-beta chromodomain-methylated histone interaction inhibition; P83916; AlphaScreen HP1-beta / biotin-H3K9me3 peptide binding; Potency, µM (top dose mostly 114 µM), for the others: at the top dose activity change, negative = inhibition, most hits filed as inhibitors; 0.56% of 390,000 active; further: nearly all actives have a fitted effect of over 70% in size
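AlphaScreen: HP1-beta (50 nM) preformed 30 min with biotin-H3(1-18)K9me3 peptide (50 nM) in PBS pH 7.4, 0.01% Tween-20. Compound added for 30 min at RT, then streptavidin donor/nickel chelate acceptor beads (10 ug/mL) for 30 min.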
PLK1 PBD block: PLK1 (human) polo-box domain binding inhibition; Potency, µM, for the others: max response, negative = inhibition, actives largely listed as inhibitors; Plk1 PBD binding of FITC phosphopeptide, fluorescence polarization; AID 720504; 2.8% of 360,000 active; further: series mostly up to about 57 µM; on the % scale 0 is the no-effect control and ±100 the full control effect; nearly all actives have a fitted effect of over 65% in size
G9a block: G9a (human) methyltransferase inhibition. Q96KQ7. G9a H3K9 monomethylation, AlphaScreen, 2 h. Potency, µM (series often up to 102 µM), for the others: at the highest dose activity, negative = inhibition, usual class: inhibitors. 8.8% of 350,000 active; further: on the % scale 0 is the no-effect control and ±100 the full control effect; nearly all actives have a fitted effect of over 75% in size
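AlphaScreen read-out: biotin-H3K9 peptide (500 nM) methylation by 20 nM enzyme with 20 uM SAM, 2 h at room temperature after 15 min compound preincubation; anti-monomethyl H3K9 antibody plus donor/acceptor beads, 10 min dark.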
* marks the source's active call; other numbers are inactive results; ? = inconclusive; / = no result shown; [ ] = remark or other dose. Compounds with a hit are over-represented: about 12% of the library has one in this group of screens. The call rests on the fitted dose curve; in most records, active means well fitted curve in the direction sought with a large enough effect; inconclusive means small, poorly fitted or top-dose-only effect, or another doubt; inactive means no such curve, though single readings can be large; an effect the other way counts as inactive or inconclusive. Potency means the concentration at half of the fitted maximal effect.

SMILES	Sfp PPTase inh	JMJD2A Tudor inh	BAZ2B block	HP1b binding inh	PLK1 PBD block	G9a block
O=C(Nc1nc(-c2cccs2)cs1)c1cccc(S(=O)(=O)N2CCCCC2)c1	19%	-29%	?	23%	-10%	13µM*
COc1ccccc1CNC(=O)c1ccc(S(=O)(=O)N2CCCC2)cc1	4%	-12%	1%	10%	-2%	-37%
O=C(Cn1ccc2cc(S(=O)(=O)N3CCCC3)ccc21)NCc1ccco1	5%	79µM*	-11%[57.1 µM]	-18%	?	?
CCOC(=O)c1c(-c2ccccc2)csc1NC(=O)COc1ccc2c(C)cc(=O)oc2c1	7%	-25%[57.1 µM]	10%	?	27µM*	-8%[59 µM]
c1ccc2c(c1)ncn2CCCCOc1ccc2c(c1)CCC2	32µM*	2.8µM*	28µM*	71µM*	-2%	8.9µM*
Nc1ccc(C(=O)O)c(O)c1 (tested in a mixture with another compound)	2%	/	/	/	/	/
CCOc1ccccc1NC(=O)C1CCN(S(=O)(=O)c2cc(Br)cc3c2N(C(C)=O)CC3)CC1	/	-14%	-15%	25%	/	-5%[59 µM]
CC(C)C/C(O)=C/c1nc2cc(Cl)ccc2oc1=O	56µM*	?	?	16%	-7%	35µM*
C#CCCOC(=O)N1C2=NC(C(=O)OC)=C(C(=O)OC)[C@@H]3N(CC#CC)c4ccccc4[C@]23C[C@H]1C(=O)OC	15%	/	/	/	/	/
COc1cc(CN(C(=O)c2ccccc2F)C2CCS(=O)(=O)C2)cc(OC)c1OC (stereo unspecified)	/	-18%	0%	5%	/	14%[59 µM]
CCOc1ccccc1-n1c(N)c(C(=O)OC)c2nc3ccccc3nc21	/	0%	3%	22%	/	-55%[59 µM]
Cc1ccc(/C=C2\CCC3=C2OC(N)=C(C#N)C3c2ccc(C)cc2)cc1 (stereo unspecified)	6%	-35%	-37%	7%	-1%	?
CCn1c2c(c(=O)n3ncc(C(=O)Nc4cccc(Cl)c4C)c13)CN(Cc1ccc(OC)cc1)CC2	/	?	-9%	14%[57 µM]	/	14µM*
CCc1ccc(C(=O)NNC(=O)CCC2CCCCC2)cc1	11%	-15%	1%	12%	1%	11%
COc1ccc(-c2cc(C3CCN(C(=O)OC(C)(C)C)CC3)[nH]n2)cc1	5%	?	-13%	-15%	-13%	3%
O=C(O)Cc1sc(NCCc2ccccc2)nc1-c1ccc(F)cc1	-6%	-32%	-18%	3%	-25%	?
COc1ccc(/C=N/NC(=O)c2ccncc2)c(OC)c1	4%	-8%	3%	50%	-4%	-17%
COc1ccc(CCNC(=O)CCCC(=O)n2nc(C)c3ccccc32)cc1OC	-13%	-17%	-10%[57.1 µM]	30%	?	79µM*
Cc1sc2ncnc(SCC(=O)Nc3ncccc3O)c2c1C	/	63µM*	40µM*	-22%	?	17%[12.7 µM]
COCCCNC(=O)c1cn(C)c(=O)c2cc(OC)c(OC)cc12	11%	-12%	-1%	7%	-4%	-7%[2.33 µM]
CCOc1cc(/C=N/N=C(N)N)ccc1OCc1ccc(Cl)cc1	20µM*	?	?	-11%	-8%	?
O=C(O)CN1C(=O)C2C3CC(C2C1=O)C1C(c2ccc(F)cc2)c2sc(=O)[nH]c2SC31 (stereo unspecified)	45µM*	-13%	2%	14%	?	45µM*
Cc1nn(-c2ccccc2)c(C)c1/C=N/N1CCN(c2ccccn2)CC1	79µM*	?	45µM*	?	-12%	?
CCOC(=O)c1c(-c2cccs2)csc1NC(=O)CN1CCOCC1	-21%	13%	-6%	37%	0%	11%[59 µM]
O=C1OC(c2ccccc2)(c2cc(Br)c(O)c(Br)c2)c2ccccc21 (stereo unspecified)	/	-36%	/	-21%	24µM*	/
SMILES	Sfp PPTase inh	JMJD2A Tudor inh	BAZ2B block	HP1b binding inh	PLK1 PBD block	G9a block
CN(C)c1ccc(C=Nc2ccccc2C(N)=O)cc1	6%	-28%	/	6%	-10%	18µM*
CCCCOCC(O)CCc1n[nH]c(=S)n1-c1ccccc1 (stereo unspecified)	?	?	-15%	50%	-2%	/
O=C(Nc1ccc(F)cc1F)c1cc(-c2ccco2)nc2ccccc12	32µM*	-12%	4%	17%	?	45µM*
O=C(NCc1ccccc1)C(c1ccco1)N1CCN(c2ccccc2F)CC1 (stereo unspecified)	/	/	/	/	-2%	/
O=C1NCCO1	/	-26%	-4%	-4%	-23%	-2%[59 µM]
Cc1oc(-c2ccc(Cl)cc2)cc1C(=O)/C(C#N)=C/Nc1ccccc1	?	-18%	-8%	-2%	-9%	28µM*
COCCn1c(N/N=C(C)/C=C/c2ccccc2)nc2c1c(=O)[nH]c(=O)n2C	40µM*	/	-13%	/	/	/
CCCCCC(=O)Nc1cc(S(=O)(=O)N2CCOCC2)ccc1N1CCCCC1	/	5%	9%	26%	-3%	50µM*
COCCn1c(-c2ccc(OC)cc2)cnc1N	4%	?	?	-6%	?	?
CCC1=NN2C(=N)/C(=C\c3cccn3-c3ccc(Cl)cc3)C(=O)N=C2S1	0%	-36%	?	-4%	?	-9%[59 µM]
COc1cc2c(cc1OC)CN(c1nc(CN3CCOCC3)nc3sc4c(c13)CCCC4)CC2	-28%	50µM*	45µM*	?	-6%	45µM*
CC(C)c1ccc(NC(=O)C2CCN(C(=O)[C@@H]3Cc4ccccc4CN3)CC2)cc1	0%	-21%	-22%	16%	-17%	/
COC(=O)C/C=C\[C@@H](C)[C@@H](/C=N\O[C@@H](C)CN1CCCCc2nc(C)c(C)cc21)NS(=O)(=O)c1ccc(C)cc1	4%	/	/	/	/	/
CCOc1ccc(/C(O)=C2/C(=O)C(=O)N(CC3CCCO3)C2c2ccco2)cc1 (stereo unspecified)	-9%	79µM*	2%	18%	0%	?
CCOc1ccc(-c2cc(C(=O)N3CCN(c4cccc(C(F)(F)F)c4)CC3)c3ccccc3n2)cc1	/	-16%	-5%	13%	/	-7%[59 µM]
O=C1CCCc2cc(S(=O)(=O)N3CCCC(C(=O)NCc4ccccc4Cl)C3)ccc2N1 (stereo unspecified)	/	-9%	9%[57.1 µM]	16%	/	-12%[59 µM]
CCc1noc(C)c1C(=O)OCC(=O)N(C)c1c(N)n(Cc2ccccc2)c(=O)[nH]c1=O	/	-1%	10%	12%	-2%	50µM*
O=C(CSc1nnc2ccccn12)N1CCc2ccccc2C1	0%	-7%	7%	35%	-8%	?
COc1ccc(N2CCN(c3nc(Nc4ccc(C)c(F)c4)nc(N4CCCC4)n3)CC2)cc1	19%	?	7.9µM*	?	-11%	7.1µM*
COc1cccc(/C=N/Nc2ccc(S(=O)(=O)O)cc2)c1O	?	-15%	?	27%	-3%	2.2µM*
CCOc1ccc(-n2cc(-c3ccccc3)c3c(N4CCOCC4)ncnc32)cc1	-14%	-24%	25µM*	25%	-6%	?
Cc1nc(Nc2ccccc2)sc1-c1ccccc1	?	-29%	?	1%	-3%	?
CCn1c(/C=C2\C(=O)N(C)c3ccccc32)nc2ccccc2c1=O	13%	?	56µM*	-12%	-5%	-16%[59 µM]
